Test results from the supplement of paper PMC8975748.
Counter-ions that a name gives are not always drawn.

The compounds below were run on Saccharomyces cerevisiae BY4741 SeMeCo community (assay: z-score of subpopulation abundance vs DMSO median, subpopulation auxotrophic for LM; higher = larger share of this subpopulation than in DMSO controls). Conditions: 10 µM; 24 h; SM minimal medium; subpopulation (auxotrophy): LM.
Method: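 Fluorescent four-plasmid SeMeCo (self-establishing metabolically cooperating S. cerevisiae BY4741 community; plasmids pH-mRuby2, pL-mWasabi, pU-eCFP, pM-TagRFP657) was grown 24 h in minimal SM medium with each Selleck FDA-approved drug at 10 µM in 384-well plates. Cells were fixed and imaged by high-content confocal microscopy. For each auxotrophic subpopulation (and the prototroph), a z-score gives the deviation from the DMSO vehicle-control population median.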

Point of comparison: `CC#C[C@]1(O)CC[C@H]2[C@@H]3CCC4=CC(=O)CCC4=C3[C@@H](c3ccc(N(C)C)cc3)C[C@@]21C` [Mifepristone], “z-score of subpopulation abundance” value 0.79. Against it:
- CCCN1CCCC[C@H]1C(=O)Nc1c(C)cccc1C [Ropivacaine HCl] — lower, 0.37
- CN1CCN(c2c(F)cc3c(=O)c(C(=O)O)cn4c3c2OCN4C)CC1 [Marbofloxacin] — lower, -0.36
- CC(=O)OCC(COC(C)=O)OC(C)=O [Triacetin] — lower, 0.2
- CN1CCC(=C2c3ccccc3C=Cc3ccccc32)CC1 [Cyproheptadine hydrochloride] — lower, -0.35
- CCCCCCCCN=c1ccn(CCCCCCCCCCn2ccc(=NCCCCCCCC)cc2)cc1 [Octenidine Dihydrochloride] — higher, 0.87
- NC12CC3CC(CC(C3)C1)C2 [Amantadine HCl] — lower, -0.26
- C[C@H]1c2cccc(O)c2C(O)=C2C(=O)[C@]3(O)C(O)=C(C(N)=O)C(=O)[C@@H](N(C)C)[C@@H]3[C@@H](O)[C@@H]21 [Doxycycline monohydrate] — lower, 0
- CC(=O)[C@H]1CC[C@H]2[C@@H]3CC=C4C[C@@H](O)CC[C@]4(C)[C@H]3CC[C@]12C [Pregnenolone] — lower, 0.32
- CC(=O)NS(=O)(=O)c1ccc(N)cc1 [Sulfacetamide Sodium] — lower, -0.08
- CC1(C)[C@H](C(=O)O)N2C(=O)C[C@H]2S1(=O)=O [Sulbactam] — higher, 1.07
- CCCc1nc(C)c2c(=O)nc(-c3cc(S(=O)(=O)N4CCN(CC)CC4)ccc3OCC)[nH]n12 [Vardenafil HCl Trihydrate] — lower, -1.19
- CC[C@H](C)C[C@H](C)CCCCCCCCC(=O)N[C@H]1C[C@@H](O)[C@@H](NCCN)NC(=O)[C@@H]2[C@@H](O)CCN2C(=O)[C@H]([C@H](O)CCN)NC(=O)[C@H]([C@H](O)[C@@H](O)c2ccc(O)cc2)NC(=O)[C@@H]2C[C@@H](O)CN2C(=O)[C@H]([C@@H](C)O)NC1=O [Caspofungin Acetate] — higher, 1.23
- CCC[S+]([O-])c1ccc2[nH]c(NC(=O)OC)nc2c1 (stereo not given) [Albendazole Oxide] — lower, -0.25
- O=C1Nc2ccccc2C1=O [Isatin] — lower, -0.62
- Cc1cc(=O)n(-c2ccccc2)n1C [Antipyrine] — lower, -0.72
- O=C1CN(/N=C/c2ccc(-c3ccc([N+](=O)[O-])cc3)o2)C(=O)N1 [Dantrolene sodium hemiheptahydrate] — higher, 1.95
- CCN1CCCC1CNC(=O)c1cc(S(=O)(=O)CC)c(N)cc1OC (stereo not given) [Amisulpride] — lower, -0.1
- N/C(=N\N=C\c1ccc(Cl)cc1)N/N=C/c1ccc(Cl)cc1 [Robenidine Hydrochoride] — higher, 5.64
- CNCC[C@@H](Oc1ccccc1C)c1ccccc1 [Atomoxetine HCl] — lower, 0.36
- CC1(C)S[C@@H]2[C@H](NC(=O)[C@H](N)c3ccc(O)cc3)C(=O)N2[C@H]1C(=O)O [Amoxicillin] — lower, -0.13
- C/C(=C\C(=O)OCCCCCCCCC(=O)O)C[C@@H]1OC[C@H](C[C@@H]2O[C@H]2[C@@H](C)[C@H](C)O)[C@@H](O)[C@H]1O [Mupirocin calcium] — lower, -0.21
- C=C[C@H]1CN2CC[C@H]1C[C@@H]2[C@@H](O)c1ccnc2ccc(OC)cc12 [Quinidine sulfate] — higher, 2.28
- Cn1c(=O)c2c(ncn2CC2OCCO2)n(C)c1=O [Doxofylline] — lower, 0.49
- O=c1c(-c2ccc(O)cc2)coc2c([C@@H]3O[C@H](CO)[C@@H](O)[C@H](O)[C@H]3O)c(O)ccc12 [Puerarin] — lower, -0.04
- Cc1c(OCC(F)(F)F)ccnc1C[S+]([O-])c1nc2ccccc2[nH]1 (stereo not given) [Lansoprazole] — higher, 1.16
- Cc1cccc(C)c1NC(=O)C1CCCCN1C (stereo not given) [Mepivacaine] — lower, 0.4
- Cc1ccc(Sc2ccccc2N2CCNCC2)c(C)c1 — lower, -0.55
- OCCN1CCN(CCCN2c3ccccc3Sc3ccc(Cl)cc32)CC1 [Perphenazine] — lower, -0.01
- CC(=O)[C@H]1CC[C@H]2[C@@H]3CCC4=CC(=O)CC[C@]4(C)[C@H]3CC[C@]12C [Progesterone] — lower, -0.71
- CN1C2CCC1CC(OC(=O)C(O)c1ccccc1)C2 (stereo not given) [Homatropine Bromide] — lower, -0.11
- COC(=O)C1=C(C)NC(C)=C(C(=O)OC(C)C)C1c1cccc2nonc12 (stereo not given) [Isradipine] — lower, -1.09
- CS(=O)(=O)c1ccc([C@@H](O)[C@@H](CO)NC(=O)C(Cl)Cl)cc1 [Thiamphenicol] — lower, -0.48
- C[N+](C)(C)CCOC(=O)CCC(=O)OCC[N+](C)(C)C [Succinylcholine Chloride Dihydrate] — lower, 0.01
- C[C@@H]1CN(c2c(F)c(N)c3c(=O)c(C(=O)O)cn(C4CC4)c3c2F)C[C@H](C)N1 [Sparfloxacin] — lower, 0.37
- CCC(C)(Oc1ccc(C2(c3ccc(OC(C)(CC)C(=O)O)cc3)CCCCC2)cc1)C(=O)O (stereo not given) [Clinofibrate] — lower, -1.21
- Cc1ncc([N+](=O)[O-])n1CC(C)O (stereo not given) [Secnidazole] — lower, -0.67
- O=C1CN(/N=C/c2ccc([N+](=O)[O-])o2)C(=O)N1 [Nitrofurantoin] — lower, -0.69
- Clc1ccc(C(Cn2ccnc2)OCc2csc3c(Cl)cccc23)c(Cl)c1 (stereo not given) [Sertaconazole nitrate] — lower, -3.39
- CCn1cc(C(=O)O)c(=O)c2cc(F)c(N3CCNCC3)nc21 [Enoxacin] — higher, 1.61
